Measurements taken from ChEMBL document CHEMBL4513216, “Probing the Open Global Health Chemical Diversity Library for Multistage-Active Starting Points for Next-Generation Antimalarials” (ACS Infect Dis, 2020).
The whole screen tested about 69,000 compounds, of which about 8,600 (12%) showed an effect of 50% or more. For the sample, strong results were picked, then their nearest neighbours and some compounds at random.

tested on: Plasmodium berghei; assay: Screen against P. berghei liver stage (PbLuc), transformed with Luciferase, at 10uM; format: functional, HepG2; conditions: tested at 10 uM

| SMILES | INHIBITION [%] |
| --- | --- |
| CC(c1ccncn1)N(C)S(=O)(=O)NCc1ccccc1 (stereo not drawn) | 4.65 |
| c1ncc(-c2ccc(C3CNCCO3)nc2)cn1 (stereo not drawn) | 24.8 |
| Cc1cc(C(=O)NCCc2c(C)nn(C)c2C)nc(N2CCCCC2)n1 | -10.5 |
| Cc1noc(C)c1CN1C[C@@H](OCc2ccccn2)[C@H]2OCCC[C@H]21 | -14.4 |
| CCOc1ccc(NC(=O)C2OC(c3cccs3)=NN2C(C)=O)cc1 (stereo not drawn) | 11.5 |
| COc1cccc(CC(C)NC(=O)NC(C)C)c1 (stereo not drawn) | 30.3 |
| COc1cnc(C2(O)CCN(C(=O)c3ccccn3)CC2)c(OC)n1 | 57.5 |
| O[C@@H]1CC(CNCC2CC2)(COc2cccnc2)C[C@@H]1O (stereo partly drawn) | 51 |
| O=C(NCc1ccccc1)C1CN(c2ccccn2)CCO1 (stereo not drawn) | 22 |
| Cc1ccc(C(=O)N(C)CC(=O)Nc2cccc(C)n2)cn1 | 16.8 |
| Cn1ccnc1CC1CCCN(Cc2noc(C3CC3)n2)C1 (stereo not drawn) | 9.14 |
| N#Cc1cc(F)c(N2CCC(NS(=O)(=O)c3cccs3)CC2)c(F)c1 | 62.9 |
| COc1ccc(OC)c(C2CCN(C(=O)C3CCS(=O)(=O)CC3)C2)c1 (stereo not drawn) | 40.5 |
| Cc1ccc(-c2nc(CN3CCC(N4CCNC4=O)CC3)co2)cc1 | 26.5 |
| CC(C)COCCC(=O)NCCC(=O)N1CCN(c2ccccn2)CC1 | 56.6 |
| Cc1ccc(NCc2cnc3n2CCN(c2ncccn2)CC3)nn1 | 35.2 |
| CCN(CC)C(=O)c1ccn(COc2c(Cl)cccc2Cl)n1 | 20.9 |
| Cc1cc(C)c2nc(C)cc(C(=O)NC(C)c3nnn[nH]3)c2c1 (stereo not drawn) | 45.1 |
| O=C(CCn1cncn1)N1C[C@@H]2CC[C@H]1CN(Cc1cccnc1)C2 | 14.3 |
| Cc1c(C(=O)N(CCN(C)C)Cc2ccccn2)oc2ccccc12 | 63.7 |
| O=C(CNc1ccc(OC2CCOC2)cc1)NCc1cccs1 (stereo not drawn) | 59.8 |
| CCCN1CCN(C(=O)c2cnn(-c3ccccc3F)c2)CC1 | -39.9 |

| SMILES | INHIBITION [%] |
| --- | --- |
| COc1ccc2c(c1)ncn2C[C@]1(O)CCCN2CCCC[C@@H]21 | 58.5 |
| O=C(NCC1(COc2cnccn2)C[C@@H](O)[C@@H](O)C1)C1CCCC1 (stereo partly drawn) | -15.7 |
| O=C(c1cc(F)ccc1F)C1CCN(C(=O)c2cnccn2)CC1 | 3.73 |
| COc1ccc(S(=O)(=O)NCCC(=O)NCc2ccoc2)cc1OC | 3.77 |
| c1cc(-c2nnc(C3(c4ccc5c(c4)OCO5)CCOCC3)o2)ccn1 | 40.7 |
| CCN1C[C@@H]2CN(c3cc(OC)ncn3)CCC[C@]2(C(=O)O)C1 | 47.5 |
| Cc1nc(CN(C)C2CCN(CCCOc3ccccc3C)C2)no1 (stereo not drawn) | 27.4 |
| COCCn1ccc2c(C(=O)NCC3CCCO3)cccc21 (stereo not drawn) | 23.7 |
| O=C(Cc1ccccn1)N1CCc2ncnc(NC3CCC3)c2CC1 | 38.5 |
| COc1ccc(N2CCN(Cc3nc(CSC)no3)CC2=O)cc1 | -42.9 |
| O[C@H]1CN(c2nc(-c3ccccc3)no2)C[C@@H]1N1CCOCC1 | -22.7 |
| CC(C)OCCCNC(=O)CS(=O)(=O)Cc1ccc(C(C)C)cc1 | 7.67 |
| Cc1cc(NC(=O)N2CCC[C@@H]2CO)nn1-c1ccccc1Cl | 30.8 |
| CCC1(CO)CCCN(Cc2nccn2Cc2ccccc2)C1 (stereo not drawn) | -82.2 |
| Cc1ccc(C(=O)NCCC(C)C)cc1NS(C)(=O)=O | 18.6 |
| Cc1nc2c(c(NCc3nc4ccccc4s3)n1)CCNCC2 | 75.8 |
| Cc1csc(C2CCCCN2C(=O)c2c[nH]c(C)n2)n1 (stereo not drawn) | 1.75 |
| Cc1ccc(C(=O)N2CC[C@@H]3CN(C4CCOCC4)CCO[C@@H]3C2)o1 | 22.2 |
| FC(F)(F)c1cc(N2CCc3ncnc(NC4CC4)c3CC2)ncn1 | -31.6 |
| Cc1ccc(NC(=O)CN(C)C(=O)c2ccc(-n3cccc3)nc2)nc1 | 68.9 |
| CSc1ccccc1CN1C[C@@H]2CC[C@H]1CN(Cc1[nH]cnc1C)C2 | 60.3 |
| COc1ccc2c(c1)C(C(=O)N(C)CCc1scnc1C)CC(=O)N2 (stereo not drawn) | 44.3 |

| SMILES | INHIBITION [%] |
| --- | --- |
| CCN(C)Cc1cccc(CNC(=O)CSCc2ccncc2)c1 | 35.4 |
| CCN(c1ccccc1)S(=O)(=O)c1cc(C(=O)O)cc2c1CCC2 | 56.5 |
| CNCc1n[nH]c(=O)n1-c1cccc(Cl)c1Cl | 25.1 |
| CC(C)(C)n1ncc(NCC(O)c2ccccc2)c(Cl)c1=O (stereo not drawn) | 77.7 |
| OCCCN1CCOC(c2ccc(F)cc2)C1 (stereo not drawn) | 30.2 |
| Fc1ccc(CN2CCO[C@H]3[C@H](OCc4ccncc4)CC[C@@H]32)cc1 | 92.8 |
| c1cc(-c2cnc(C3CCNCC3)cn2)n[nH]1 | 38.7 |
| CN(C)Cc1cn(-c2ccccc2C(=O)NCCC2CCCN2C)cn1 (stereo not drawn) | 10 |
| Cc1nc(CCC(=O)NC2CCC2)cc(C2CCNCC2)n1 | 33.5 |
| Cc1nnc(N2CCCC3(CN(c4cccc(F)c4)CCO3)C2)o1 (stereo not drawn) | 33 |
| CCCc1nc(NCCCOCC)c2c(n1)c(C)nn2CC | -1.4 |
| Cc1nc(NC2CCN(C(=O)C3CC3)CC2)c2cnn(C)c2n1 | -25.2 |
| COc1cc(COCC2CCN(Cc3ccccn3)CC2)cc(OC)c1 | 6.54 |
| CC(C)CN1CCc2[nH]cnc2C12CCN(C(=O)c1ccc[nH]1)CC2 | 33.4 |
| COc1ccc(C2=CCN(C(=O)CN(C)S(C)(=O)=O)CC2)cc1 | -11.4 |
| O=C(NCc1ccc2c(c1)OCO2)c1ccccc1C1CCNC1 (stereo not drawn) | 31 |
| CCC1(CC)CC(=O)N(CC(O)c2cccc(Br)c2)C1=O (stereo not drawn) | -8 |
| Cc1nnc(N2CCc3cnc(C(C)C)nc3C2)c(C#N)c1C | 6.72 |
| COc1c(CNCc2cccc(Cn3ccnc3C)c2)c(C)nn1C | 43.3 |
| c1ccc(CNc2ccccc2N2CCCC2)nc1 | 74.8 |
| COCc1cccc(CNCc2c(C)nn(C)c2N2CCOCC2)c1 | 27.4 |
| CCN1CCOCC12CCN(C(=O)C1CCC1)CC2 | -22.1 |

| SMILES | INHIBITION [%] |
| --- | --- |
| CN1CCCC(Cc2cncc(Br)c2)CC1 (stereo not drawn) | 44.9 |
| CCOc1ccc(NC(=O)N2CCOC(C(N)=O)C2)cc1C (stereo not drawn) | -5.08 |
| CC(=O)N1CCC2(CCN(C(=O)c3ccc(F)c(C(F)(F)F)c3)CC2)C1 | 6.6 |
| O=C1N(CCC2CCCCC2)CCCC1(O)CNCCc1ccccc1 (stereo not drawn) | 56.9 |
| Cc1cccc(CN2CCOC(C)(C(=O)N3CCOCC3)C2)n1 (stereo not drawn) | 59 |
| CNC(=O)c1cccc(NC(=O)CN2CCCN(S(C)(=O)=O)CC2)c1 | -7.27 |
| CC(c1cccc(S(N)(=O)=O)c1)N(C)CCOC(C)(C)C (stereo not drawn) | -27.8 |
| Cc1ncccc1NC(=O)[C@@H]1CC[C@@H]2[C@@H](CCN2Cc2cnn(C)c2)O1 | 0.734 |
| Cc1nc(C)n(CCCNC(=O)C(C)n2ccnc2C(C)C)n1 (stereo not drawn) | -129 |
| COCC(=O)N1CCC2(C1)c1ccccc1S(=O)(=O)N2CC1CC1 (stereo not drawn) | 17.6 |
| CS(=O)(=O)N1CCOCC2(CCN(c3ccccn3)C2)C1 (stereo not drawn) | 5.96 |
| Cc1nc(C)n(CC2CCCN(CC3CCCCC3)C2)n1 (stereo not drawn) | 15.6 |
| CC(C)CN1C[C@@H]2CN(c3cnccn3)C[C@@H]2C1=O | 21.3 |
| Cc1cc(C)n(NC(=O)c2ccccc2C)c(=O)c1 | -46.4 |
| c1ccc(CN2CCN(Cc3cnc(C4CCCCO4)nc3)CC2)cc1 (stereo not drawn) | 10.9 |
| CCc1ncc(CN2CCc3nc4sc(C)cc4c(=O)n3CC2)cn1 | 13 |
| Cc1cccc(C(=O)N2C[C@H](NS(C)(=O)=O)[C@@H]3OCCC[C@@H]32)n1 | 31.1 |
| CN1C(=O)[C@@H]2CC[C@H]1CN(C(=O)c1csc(Cc3ccccc3)n1)C2 | 35.3 |
| Cc1cc(C(=O)N2CCC(O)(Cn3ccc4ccncc43)CC2)on1 | 12.8 |
| CS(=O)(=O)NCC1CCCN(C(=O)Nc2ccccc2Cl)C1 (stereo not drawn) | 9.48 |
| CC1CCC2(CC1)Nc1ccccc1CO2 (stereo not drawn) | 29.7 |
| COc1c(CNC2CCc3cc(F)ccc32)c(C)nn1C (stereo not drawn) | 35.8 |

| SMILES | INHIBITION [%] |
| --- | --- |
| O=C1CCC2(CCC(NCc3ccoc3)CC2)N1 (stereo not drawn) | 2.58 |
| O=C(O)CN1CCC(F)(F)C2(CCN(c3ccccc3)C2)C1 (stereo not drawn) | 53.9 |
| Cc1cccc(CNc2ccc(C(=O)N3CCC(CO)CC3)cc2)c1 | 38.3 |
| CNCc1n[nH]c(=O)n1-c1ccccc1Oc1ccccc1 | -107 |
| COc1ccc2[nH]cc(C(=O)N3C[C@@H](O)[C@H](N4CCCC4)C3)c2c1 | 11.8 |
| Cc1nc2cc(O)nn2c(C)c1CCC(=O)N(C)CCC(C)C | -57.5 |
| CC(=O)c1ccc(N2CCN(C(=O)c3cnn4c3OCCC4)CC2)cc1 | 16 |
| N#Cc1cccnc1Oc1cc(F)c(CN2CCCC2)c(Cl)c1 | 11.4 |
| O=S(=O)(c1ccc(N2CCCCC2)c2nonc12)N1CCCCC1 | 30 |
| O=C1COC2(CCN(Cc3ccsc3)CC2)CN1 | 24.9 |
| CCS(=O)(=O)NCCCNC1CSCCc2ccccc21 (stereo not drawn) | 60.9 |
| CN(C)CCN(Cc1cccc(F)c1)C(=O)c1ccn(C)c(=O)c1 | 31.1 |
| COc1cccc(SCC(=O)N2CCC(N3CCCC(O)C3)CC2)c1 (stereo not drawn) | 64.9 |
| O=c1[nH][nH]c2cn(-c3ccccc3)c(=O)n12 | 63.7 |
| c1ccc(CN2CCC(CNc3ncnc4c3CCNCC4)CC2)cc1 | 28.7 |
| Cn1nc(C2CC2)cc1C(=O)N1CCC(c2nnsc2S(C)(=O)=O)CC1 | 18.14 |
| CC(C)c1n[nH]c(C2CN(C(=O)c3csnn3)CCO2)n1 (stereo not drawn) | 52.7 |
| Cc1cc(-n2c(C)cn(CN(C)Cc3ccccc3)c2=O)no1 | -5.64 |
| COCCN1CCn2c(nc3cc(C(=O)NC(C)C)ccc32)C1 | 19.3 |
| N#Cc1ccc(NC2CCN(c3ncccn3)CC2)cc1Cl | 28.7 |
